Bioassay records (PubChem)
SKKanGAS inh: SKKanGAS growth inhibition. S. pyogenes SKKanGAS, kanamycin growth, BacTiter-Glo, 6 h. inhibition, % at 7.5 µM. actives 1.3% (n = 300,000). AID 1662;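 active means mean replicate score, as percent of positive control median, at least 50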;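 further: strain carries kanamycin resistance gene driven by streptokinase promoter and grows in 40 µg/ml kanamycin; loss of luminescence reflects streptokinase promoter inhibition or plain growth inhibition; 0% = median of DMSO wells and 100% = positive control at its reference dose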
tim23-1 inh: inhibits growth of tim23-1 mutant yeast. S. cerevisiae tim23-1 growth, BacTiter-Glo luminescence, 24 h. actives 1.3% (n = 330,000). inhibition, % at 20 µM;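 active means growth inhibition of the mutant yeast at or above 50%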;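 further: temperature-sensitive mutant grown at 25 °C; plate controls were DMSO-treated mutant yeast for no effect and medium wells lacking yeast for full effect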
tim10-1 inh: tim10-1 yeast growth inhibition; S. cerevisiae tim10-1 ts strain growth, BacTiter-Glo, 24 h; inhibition, % at 20 µM; actives 2.2% (n = 330,000);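 active means inhibition of at least 40%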;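 further: mutant grown at 25 °C; 0% = DMSO wells with yeast and 100% = wells holding no yeast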
TIM10 inh: inhibits growth of TIM10 yeast strain. inhibition, % at 10 µM. actives 1.4% (n = 330,000). S. cerevisiae TIM10 strain growth, BacTiter-Glo luminescence, 24 h;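 active means inhibition of 40% or more at the single tested concentration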;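 further: wild-type TIM10 isogenic control strain grown at permissive 25 °C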
NALP3 yeast inh: NALP3 inhibition in yeast | actives 0.39% (n = 330,000) | AID 2825 | Yeast reconstituted NLRP3/ASC/caspase-1, beta-gal luminescence, 24 h | inhibition, % at 10 µM;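 active means inhibition of 50% or more; inactive means inhibition below 50%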;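 further: plate controls were induced DMSO wells for no effect and uninduced yeast grown without galactose for full effect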
PfHsp90 set2: reduces growth (ATP signal) of yeast expressing P. falciparum Hsp90. AID 504621. actives 0.32% (n = 310,000). S. cerevisiae expressing PfHsp90, BacTiter-Glo ATP, 48 h; yeast lacking PDR1 and PDR3 efflux regulators. inhibition, % at 9.4 µM;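 active means every replicate shows inhibition above about 80%, whatever the replicate mean, limit read from the data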;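 further: 0% = DMSO neutral controls and 100% = 20 µM radicicol positive controls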
tim10-1 conf: confirmation of tim10-1 mutant yeast growth inhibitors; shares compounds with tim10-1 inh; S. cerevisiae tim10-1 ts strain growth, BacTiter-Glo, 24 h; inhibition, % at 20 µM; actives 56% (n = 7,400);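 active means inhibition of yeast growth at or above a set limit in either of two repeat tests at 20 µM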;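 further: tim10-1 mutant grown at permissive 25 °C to find synthetic lethal compounds; 0% = DMSO yeast wells and 100% = medium wells without yeast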
* hit, by the source's call; / = no result given. Shown are actives, neighbours in structure and some others; about 4.6% of the full set was active somewhere.

SMILES	SKKanGAS inh	tim23-1 inh	tim10-1 inh	TIM10 inh	NALP3 yeast inh	PfHsp90 set2	tim10-1 conf
Cc1cccc(C(=O)Nc2ccccc2C(=O)OCC(=O)Nc2ccc(C#N)cc2)c1	11	20	43*	38	8	8	11
CC(C)(C)n1nnnc1C(c1cccnc1)N(Cc1ccccc1)Cc1cccs1 (stereo not drawn)	16	27	56*	34	5	-5	33*
COc1ccc(S(=O)(=O)N2CCOC2CNC(=O)C(=O)NCCCN2CCOCC2)cc1 (stereo not drawn)	28	0	9	-4	20	-10	/
c1ccc(N2CCN(Cc3ccnc4ccccc34)CC2)cc1	-10	3	4	7	1	/	/
O=Cc1ccc(OCC(=O)N2CCOCC2)cc1	3	27	8	4	5	/	/
COc1ccc(N2CCN(C(=O)COC(=O)CCOc3ccccc3C)CC2)cc1	-10	18	43*	27	17	2	19
Cc1sc2nc(-c3ccco3)oc(=O)c2c1C	-1	36	42*	21	14	14	29
Clc1cccc(/C=N/Nc2ncnc3ccccc23)c1	5	35	40*	39	21	56	18
Cc1cc(SCC(=O)N/N=C/c2ccco2)nc2ccccc12	0	28	40*	3	6	18	15
CS(=O)(=O)N(CC(=O)Nc1cccc(F)c1)Cc1ccccc1	-4	7	49*	-12	4	-6	5
COc1ccc(C(=O)Oc2cc(N)n(S(=O)(=O)c3ccccc3)n2)cc1	-1	19	40*	21	4	-12	23
O=C(c1ccccc1)c1sc(N2CCCCCC2)nc1-c1ccccc1	11	36	43*	18	6	/	16
CN(C)/N=C/C=C1\CCC/C(=C\c2ccc(F)c(F)c2)C1=O	-12	46	46*	30	10	23	48*
CCN1C(=O)/C(=C2\SC(N3CCOCC3)=NC2=O)c2ccccc21	-7	-13	9	-8	3	25	/
COc1cc(NS(=O)(=O)c2ccc(NC(=S)NC(=O)c3cccs3)cc2)nc(OC)n1	20	6	-4	2	-12	-41	/
Nc1c(C(=O)NCc2ccc(F)cc2)c2nc3ccccc3nc2n1CCCN1CCOCC1	20	41	60*	28	16	14	6
Cc1cc(-c2onc(C)c2C(=O)Oc2ccc(Cl)cc2)no1	0	37	24	19	1	7	/
CN1CCN(c2ccc(NC(=S)NC(=O)c3cccc4c(Br)cccc34)cc2)CC1	-3	-3	47*	-1	42	33	-84
O=C(c1nc2ccccc2s1)N1CCN(c2ccccn2)CC1	/	28	45*	10	33	-9	27
COc1cc(/C=N/N(c2ccccc2)c2ccccc2)ccc1O	25	47	-5	2	15	3	/
CCOC(=O)/C(C#N)=C/c1cc2ccccc2nc1N1CCOCC1	4	31	33	22	-2	11	/
O=C(N/N=C1\CCCc2ccccc21)c1ccc([N+](=O)[O-])cc1	0	25	46*	22	-6	-50	26
COc1cccc(N2CCN(CC(=O)NC(=O)NC3CCCCC3)CC2)c1	/	20	11	10	20	14	/
CC1CC(C)CN(C(=O)CSc2nc(Cc3cccs3)nc3ccccc23)C1 (stereo not drawn)	-1	36	27	10	23	5	/
O=C(CCN1C(=O)/C(=C/c2cccs2)SC1=S)N1CCCCC1	0	39	42*	24	24	15	12
SMILES	SKKanGAS inh	tim23-1 inh	tim10-1 inh	TIM10 inh	NALP3 yeast inh	PfHsp90 set2	tim10-1 conf
CCCc1nnc2c(N(C)S(=O)(=O)c3ccc(C)cc3)nc3ccccc3n12	-3	16	40*	18	-17	9	10
CCOc1ccc(NC(=S)N(CC)Cc2ccccc2)cc1	-2	19	-1	0	16	/	/
NS(=O)(=O)c1ccc(NC(=O)c2cc(Cl)sc2Cl)cc1	2	11	19	5	7	6	/
COc1ccccc1C(=O)Nc1ccc(S(=O)(=O)N2CCCCC2)cc1	-2	13	48*	26	8	8	40*
CCCCOc1cccc(-c2cc(C(=O)NNC(=S)NCC)c3ccccc3n2)c1	-4	11	41*	18	5	-14	37*
COc1ccccc1NC(=O)C(C)OC(=O)CCCc1c[nH]c2ccccc12 (stereo not drawn)	-2	27	6	-22	3	14	/
Cc1ccc(C(=O)NCCc2nnc3ccc(NCc4ccc5c(c4)OCO5)nn23)cc1	-1	-2	-18	-1	11	7	/
O=C(NC(=S)Nc1ccc(Cl)cn1)C12CC3CC(CC(C3)C1)C2	22	24	40*	31	-10	-17	14
Nc1cc(=O)[nH]c(SCC(=O)Nc2ccccc2Sc2ccccc2)n1	-1	9	9	-25	4	1	/
O=C(CSc1nnc(-c2cccs2)o1)c1cccs1	-2	-3	7	10	6	-18	/
COc1ccc(/C=N/Nc2nc(N3CCCC3)nc(N3CCCC3)n2)cc1	-5	/	/	/	/	-8	/
O=CNC1CCCc2c1[nH]c1ccc(Cl)cc21 (stereo not drawn)	-16	33	45*	30	8	-9	28
N#C/C(=C\c1cn[nH]c1-c1ccc(Cl)cc1)C(=O)NCc1ccccc1	1	32	43*	34	7	21	46*
COc1cc(S(=O)(=O)N2CCOCC2)cc(C(=O)OCC(=O)NCc2ccco2)c1OC	/	-9	-9	8	1	11	/
CCCn1c(-c2cccs2)nc2ccccc21	1	38	41*	15	14	2	0
Cc1cc2nc(/C(C#N)=C\c3ccc(-c4ccccc4C(=O)O)o3)[nH]c2cc1C	7	30	46*	10	-1	-12	39*
COc1ccc(C(=O)C2CCCN(C(=O)Cc3c(C)noc3C)C2)cc1OC (stereo not drawn)	3	10	3	-1	15	15	/
CCNC(=S)Nc1ccc(N(c2ccccc2)C(C)C)cc1	11	19	42*	5	10	-10	28
COC(=O)CSc1nnc(Cc2ccccc2)n1-c1ccc(C)cc1	2	16	41*	19	1	-24	26
